Test results published in PubChem BioAssay (NCATS).
Records with an inconclusive call do not appear. Unless noted, the call rests on the fitted dose curve; in most records, active means well fitted curve in either direction with a large enough effect (not every such curve was filed as active); inconclusive means small, poorly fitted or top-dose-only effect, or another doubt; inactive means flat fitted curve, though single readings scatter.

Columns and labels:
[1] = AP1 Signaling Pathway (AID 357); settings: ME-180 AP-1-bla reporter, EGF-induced, beta-lactamase ratio, 5 h; at 17.2 µM (top of the series) unless noted;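 further: ME-180 reporter cells stimulated with EGF at its EC50 level; on the % scale 0 is the no-effect control and ±100 the full control effect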
Method in brief: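 AP-1-bla ME-180 cells, Opti-MEM + 0.5% dialyzed FBS, plated overnight 37 °C. Cpd titration + EC50 EGF, 5 h 37 °C. CCF4 2.5 h RT; ex 405, em 460/530 ratio → %activity, AC50.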

[2] = NFAT Signaling Pathway (AID 444); settings: Jurkat NFAT-bla M1, carbachol, beta-lactamase ratio, 5 h; at 17.2 µM (top of the series) unless noted;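 further: carbachol stimulus at about its EC50 of 1 µM final; on the % scale 0 is the no-effect control and ±100 the full control effect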
Method in brief: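 Jurkat cells carrying an NFAT-driven β-lactamase reporter and co-transfected muscarinic M1 receptor were treated with compound plus carbachol (1 uM final, an EC50 level) for 5 h at 37 °C. CCF4 loading followed for 1 h at RT; 460/530 nm ratio gave %activity.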

[3] = Stat Signaling Pathway (AID 446); settings: ME-180 (cervical carcinoma) SIE beta-lactamase reporter, IL-6 stimulated, 5 h; at 17.2 µM (top of the series) unless noted;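 further: ME-180 cervical cancer cells given 40 pM IL-6 alongside compound; SIE-controlled beta-lactamase reporter measured as 460/530 nm FRET emission ratio; on the % scale 0 is the no-effect control and ±100 the full control effect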
Method in brief: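 IL-6/STAT signaling read in ME-180 cells via an SIE beta-lactamase reporter. Stimulus was 40 pM IL-6 (its AC50) for 5 hrs, so both activation and inhibition register.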

[4] = biological target: Glucocorticoid receptor (Homo sapiens) (UniProt P04150); assay: GR-GFP Redistribution (AID 450;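 active means compounds whose dose series gives a full or clear partial fitted curve of increased nuclear translocation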; further: potency means the concentration at half of the fitted maximal effect)
Chain of Glucocorticoid receptor (Homo sapiens) (P04150 whole entry, looked up): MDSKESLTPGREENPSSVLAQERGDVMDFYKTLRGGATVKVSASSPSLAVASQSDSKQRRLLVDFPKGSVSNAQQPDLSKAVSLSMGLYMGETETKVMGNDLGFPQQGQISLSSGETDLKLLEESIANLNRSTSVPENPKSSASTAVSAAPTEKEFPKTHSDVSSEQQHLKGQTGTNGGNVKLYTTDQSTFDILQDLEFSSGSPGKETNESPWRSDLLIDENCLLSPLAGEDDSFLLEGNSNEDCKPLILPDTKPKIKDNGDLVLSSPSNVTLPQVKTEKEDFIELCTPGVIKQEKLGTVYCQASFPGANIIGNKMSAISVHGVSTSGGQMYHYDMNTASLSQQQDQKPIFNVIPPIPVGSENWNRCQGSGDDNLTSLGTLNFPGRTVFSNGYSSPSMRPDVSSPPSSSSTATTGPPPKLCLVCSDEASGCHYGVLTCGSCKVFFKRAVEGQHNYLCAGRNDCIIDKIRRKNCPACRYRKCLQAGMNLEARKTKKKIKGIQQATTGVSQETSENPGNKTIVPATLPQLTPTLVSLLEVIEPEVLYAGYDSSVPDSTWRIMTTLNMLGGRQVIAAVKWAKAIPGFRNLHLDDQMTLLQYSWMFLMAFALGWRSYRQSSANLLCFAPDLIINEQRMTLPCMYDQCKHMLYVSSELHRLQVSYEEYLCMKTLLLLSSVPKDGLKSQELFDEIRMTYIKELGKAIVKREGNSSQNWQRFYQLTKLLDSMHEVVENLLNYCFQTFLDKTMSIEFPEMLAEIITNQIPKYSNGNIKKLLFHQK

Cc1cc(C)n(CC(=O)n2c3c(c4ccccc42)CCCC3)n1
inactive: activity change, negative = inhibition [1] 5.13% | activity change, negative = inhibition [2] 0.496% | activity, negative = inhibition [3] 9.09% | Potency [4] > 20.6 µM

C/C(NC(=O)c1cccs1)=C1\C(=O)C[C@@H]2[C@H]1C2(C)C
inactive: activity change, negative = inhibition [1] -9.31% | activity change, negative = inhibition [2] -25.4% | activity, negative = inhibition [3] -12.2% | Potency [4] > 20.6 µM

Cc1cc(=O)oc(C)c1C(=O)NC12CC3CC(CC(C3)C1)C2
inactive: activity change, negative = inhibition [1] -5.66% | activity change, negative = inhibition [2] 1.02% | activity, negative = inhibition [3] 1.82% | Potency [4] > 20.6 µM

Cc1nc(Nc2ncc3c(n2)CCCC3=O)nc2ccccc12
inactive: activity change, negative = inhibition [1] 16.8% | activity change, negative = inhibition [2] 19.8% | activity, negative = inhibition [3] 0.527% | Potency [4] > 20.6 µM

CN(C)c1cccc2c(S(=O)(=O)N3CCOCC3)cccc12
inactive: activity change, negative = inhibition [1] -2.48% | activity change, negative = inhibition [2] -4.98% | activity, negative = inhibition [3] 7.43% | Potency [4] > 20.6 µM

COC(=O)c1ccc(C2/C(=C(/O)c3ccc(OC)cc3)C(=O)C(=O)N2Cc2ccco2)cc1 (centres undefined)
inactive: activity change, negative = inhibition [1] -4.01% | activity change, negative = inhibition [2] -12% | activity, negative = inhibition [3] -22.4% | Potency [4] > 20.6 µM

O=C(CC(c1ccco1)S(=O)(=O)c1ccccc1)c1ccc(F)cc1 (centres undefined)
inactive: activity change, negative = inhibition [1] -0.192% | activity change, negative = inhibition [2] -1.61% | activity, negative = inhibition [3] -7.8% | Potency [4] > 20.6 µM

Cc1nc(SCC(N)=O)[nH]c(=O)c1Cc1ccc(OC(C)C)cc1
inactive: activity change, negative = inhibition [1] 12% | activity change, negative = inhibition [2] 1.93% | activity, negative = inhibition [3] 8.12% | Potency [4] > 20.6 µM

S=c1[nH]nc(-c2ccco2)n1Cc1ccccc1
inactive: activity change, negative = inhibition [1] 6.39% | activity change, negative = inhibition [2] 3.89% | activity, negative = inhibition [3] 21.7% | Potency [4] > 20.6 µM

O=C(O)CCCCCN1C(=O)CCC1=O
inactive: activity change, negative = inhibition [1] 13.2% | activity change, negative = inhibition [2] 23.1% | activity, negative = inhibition [3] 5.29% | Potency [4] > 20.6 µM

COC(=O)c1cc(Br)c(=O)n(Cc2ccco2)c1
inactive: activity change, negative = inhibition [1] 10.7% | activity change, negative = inhibition [2] -14.5% | activity, negative = inhibition [3] -3.41% | Potency [4] > 20.6 µM

CCOc1cccc(C2C(C#N)=C(N)Oc3cc(C)oc(=O)c32)c1OCC (centres undefined)
inactive: activity change, negative = inhibition [1] -17.6% | activity change, negative = inhibition [2] 9.73% | activity, negative = inhibition [3] -12.7% | Potency [4] > 20.6 µM

CN(C)CC(O)COc1ccc(C(C)(C)c2ccc(OCC(O)CN(C)C)cc2)cc1 (centres undefined)
inactive: activity change, negative = inhibition [1] -0.00757% | activity change, negative = inhibition [2] 1.57% | activity, negative = inhibition [3] -4.4% | Potency [4] > 20.6 µM

COC(=O)c1nn2c(C(F)(F)F)cc(-c3ccc(Br)o3)nc2c1Br
inactive: activity change, negative = inhibition [1] 0.345% | activity change, negative = inhibition [2] -16.6% | activity, negative = inhibition [3] 0.255% | Potency [4] > 20.6 µM

CCOc1cccc(-c2nn3c(-c4ccccn4)nnc3s2)c1
inactive: activity change, negative = inhibition [1] -15% | activity change, negative = inhibition [2] -14.4% | activity, negative = inhibition [3] -1.87% | Potency [4] > 20.6 µM

O=C(COc1ccc(F)cc1)OCCN1CCOCC1
inactive: activity change, negative = inhibition [1] -4.17% | activity change, negative = inhibition [2] -0.67% | activity, negative = inhibition [3] 11.3% | Potency [4] > 20.6 µM

CCOC(=O)c1oc2cc(O)cc(C)c2c(=O)c1-c1cscn1
inactive: activity change, negative = inhibition [1] 0.0813% | activity change, negative = inhibition [2] 11.5% | activity, negative = inhibition [3] -0.432% | Potency [4] > 20.6 µM

CCOc1cccc(N2C(=O)CC(N(CCc3ccc(OC)c(OC)c3)C(=O)CC)C2=O)c1 (centres undefined)
inactive: activity change, negative = inhibition [1] -28.7% | activity change, negative = inhibition [2] 0.637% | activity, negative = inhibition [3] 3.67% | Potency [4] > 20.6 µM

O=C1CC(c2ccco2)CC(O)=C1C=Nc1cc(Cl)ccc1O (centres undefined)
inactive: activity change, negative = inhibition [1] -23.8% | activity change, negative = inhibition [2] -1.32% | activity, negative = inhibition [3] -10.9% | Potency [4] > 20.6 µM

CC(C)(C)NCC(=O)c1c[nH]c2ccccc12
inactive: activity change, negative = inhibition [1] 9.26% | activity change, negative = inhibition [2] -0.153% | activity, negative = inhibition [3] 14.8% | Potency [4] > 20.6 µM

O=P(Cc1nnco1)(c1ccccc1)c1ccccc1
inactive: activity change, negative = inhibition [1] -8.6% | activity change, negative = inhibition [2] -9.88% | activity, negative = inhibition [3] -0.63% | Potency [4] > 20.6 µM

Nc1ccc2oc(-c3ccccc3Cl)nc2c1
inactive: activity change, negative = inhibition [1] -0.869% | activity change, negative = inhibition [2] 15.3% | activity, negative = inhibition [3] 2.57% | Potency [4] > 20.6 µM

COCCN(C(=O)Nc1ccccc1)c1ccccc1C
inactive: activity change, negative = inhibition [1] -9.46% | activity change, negative = inhibition [2] -0.712% | activity, negative = inhibition [3] 6.32% | Potency [4] > 20.6 µM

Cc1csc2nc(CSc3nc4ccccc4o3)cn12
inactive: activity change, negative = inhibition [1] -11.6% | activity change, negative = inhibition [2] -1.77% | activity, negative = inhibition [3] 4.59% | Potency [4] > 20.6 µM

CC(C)COc1nc2ccccc2nc1C(C#N)C(=O)NC1CCCCC1 (centres undefined)
inactive: activity change, negative = inhibition [1] -1.14% | activity change, negative = inhibition [2] 0.574% | activity, negative = inhibition [3] 5.36% | Potency [4] > 20.6 µM

Cc1nnc2n(C3CCCCC3)c(=O)c3c4c(sc3n12)COC(C)(C)C4
inactive: activity change, negative = inhibition [1] 4.48% | activity change, negative = inhibition [2] 5.64% | activity, negative = inhibition [3] 0.172% | Potency [4] > 20.6 µM

C=CCNc1nc(C2(C)CC3(CC(C)(C)OC3=O)C(=O)O2)cs1 (centres undefined)
inactive: activity change, negative = inhibition [1] -3.51% | activity change, negative = inhibition [2] -7.31% | activity, negative = inhibition [3] -18.1% | Potency [4] > 20.6 µM

Oc1c(C=NCc2ccncc2)sc2ccccc12
inactive: activity change, negative = inhibition [1] -15.7% | activity change, negative = inhibition [2] -6.22% | activity, negative = inhibition [3] -1.25% | Potency [4] > 20.6 µM

CN(C)c1ccc(C=NCCC2(O)CCOC(C)(C)C2)cc1 (centres undefined)
inactive: activity change, negative = inhibition [1] 0.733% | activity change, negative = inhibition [2] 4.94% | activity, negative = inhibition [3] -0.198% | Potency [4] > 20.6 µM

CCN(CC)C(=O)CSC1=C(C#N)C(c2ccco2)C(C(=O)OCCOC)=C(C)N1 (centres undefined)
inactive: activity change, negative = inhibition [1] -10.6% | activity change, negative = inhibition [2] -0.498% | activity, negative = inhibition [3] 2.75% | Potency [4] > 20.6 µM

Cc1nn(C)cc1CNC(=O)c1ccc(Br)o1
inactive: activity change, negative = inhibition [1] 5.3% | activity change, negative = inhibition [2] -0.512% | activity, negative = inhibition [3] 6.82% | Potency [4] > 20.6 µM

Cc1ccc(N(Cc2cc3ccccc3[nH]c2=O)C(=O)c2ccco2)c(C)c1
inactive: activity change, negative = inhibition [1] -26.3% | activity change, negative = inhibition [2] 25.5% | activity, negative = inhibition [3] -13% | Potency [4] > 20.6 µM

Cc1ccc(/C=N/n2nnnc2N)o1
inactive: activity change, negative = inhibition [1] 2.97% | activity change, negative = inhibition [2] -0.388% | activity, negative = inhibition [3] -5.51% | Potency [4] > 20.6 µM

CCCCSc1nnc(-c2ccc(NC(C)=O)cc2)n1C
inactive: activity change, negative = inhibition [1] -14.2% | activity change, negative = inhibition [2] 12.4% | activity, negative = inhibition [3] 0.987% | Potency [4] > 20.6 µM

Cc1cccc(OCC(=O)N2CCC(N3CCOCC3)CC2)c1
inactive: activity change, negative = inhibition [1] -0.218% | activity change, negative = inhibition [2] 6.61% | activity, negative = inhibition [3] 2.76% | Potency [4] > 20.6 µM

COCCn1c(SCc2c(F)cccc2Cl)nc2c1c(=O)[nH]c(=O)n2C
inactive: activity change, negative = inhibition [1] -17.8% | activity change, negative = inhibition [2] -0.711% | activity, negative = inhibition [3] -1.06% | Potency [4] > 20.6 µM

CCc1cc(=O)oc2cc(C)c(CN3CCCCC3)c(O)c12
inactive: activity change, negative = inhibition [1] 7.78% | activity change, negative = inhibition [2] -13.9% | activity, negative = inhibition [3] -6.86% | Potency [4] > 20.6 µM

CC1(C)Cc2[nH]c(=S)c(C#N)cc2CO1
inactive: activity change, negative = inhibition [1] 8.31% | activity change, negative = inhibition [2] -8.3% | activity, negative = inhibition [3] 27.9% | Potency [4] > 20.6 µM

COc1ccc(/C(O)=C2\C(=O)C(=O)N(CCN(C)C)C2c2cccc(OC)c2OC)cc1Cl (centres undefined)
inactive: activity change, negative = inhibition [1] -2.56% | activity change, negative = inhibition [2] 11.9% | activity, negative = inhibition [3] 8.3% | Potency [4] > 20.6 µM

Cc1ccc(S(=O)(=O)NC(=O)Nc2ncc3c(n2)CC(c2ccco2)CC3=O)cc1 (centres undefined)
inactive: activity change, negative = inhibition [1] -9.62% | activity change, negative = inhibition [2] 7.22% | activity, negative = inhibition [3] -2.33% | Potency [4] > 20.6 µM

CCn1nc(NC(=O)c2cccnc2)c2cc3ccccc3nc21
inactive: activity change, negative = inhibition [1] -12.7% | activity change, negative = inhibition [2] 9.22% | activity, negative = inhibition [3] -4.62% | Potency [4] > 20.6 µM

C=CCn1c(SCc2c(F)c(F)c(F)c(F)c2F)nc(O)cc1=O
inactive: activity change, negative = inhibition [1] 4.5% | activity change, negative = inhibition [2] 25.9% | activity, negative = inhibition [3] -10.5% | Potency [4] > 20.6 µM

Cn1c(=O)c2c(nc(Br)n2Cc2ccc3ccccc3c2)n(C)c1=O
inactive: activity change, negative = inhibition [1] -1.43% | activity change, negative = inhibition [2] -13.6% | activity, negative = inhibition [3] -5.3% | Potency [4] > 20.6 µM

Cc1c(C)n(C(=O)CSc2nccn2C)c2ccccc12
inactive: activity change, negative = inhibition [1] 14.1% | activity change, negative = inhibition [2] -0.559% | activity, negative = inhibition [3] 0.828% | Potency [4] > 20.6 µM

CC(=O)NCCCCCCNC(C)=O
inactive: activity change, negative = inhibition [1] 10.3% | activity change, negative = inhibition [2] -0.404% | activity, negative = inhibition [3] 2.41% | Potency [4] > 20.6 µM

COc1ccc(C2CC(C(F)(F)F)n3ncc(C(=O)NCC4CCCO4)c3N2)cc1OC (centres undefined)
inactive: activity change, negative = inhibition [1] -0.991% | activity change, negative = inhibition [2] 3.91% | activity, negative = inhibition [3] -0.435% | Potency [4] > 20.6 µM
